Assay results reported in PubChem BioAssay AID493004 (Broad Institute, 2010).
Hit rate of the full screen: of about 2,300 compounds, fewer than 10 were called active.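 The calls were made as follows: active = Signal drops as the depositor expects, and the fitted half-maximal dose is no more than ten times the top valid tested dose; inconclusive = Poor fit, or a flat curve whose signal drops by 30% to 70%; inactive = the rest.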 Not all results are given here.

assay: growth restoration of Mot1-301 yeast on galactose, dose response, SUMO pathway inhibitor project, whole organism, S. cerevisiae, ATP luminescence, cherry-picked samples (AID 493004);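 also: more negative values mean stronger growth rescue toward the control strain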; conditions: S. cerevisiae Mot1-301 galactose growth, 24 h, -100 = growth of slx-deleted rescue strain; series mostly up to 42 µM

outcome, inactive:
Cc1ccc(CC2CC(=O)N(c3ccc4c(c3)OCCO4)C2=O)cc1 (centres undefined)
O=C(CCc1ccccc1)NNC(=O)c1ccc(Br)cc1
Cc1ccc(N2C(=O)C3N=NN(CC(=O)N4N=C(c5cccc6ccccc56)CC4c4ccccc4)C3C2=O)cc1 (centres undefined)
CC1CCN(Cc2nc3c(c(=O)n(C)c(=O)n3C)n2CCc2ccccc2)CC1
COc1cc(CNCc2ccc3c(c2)OCO3)c([N+](=O)[O-])cc1OC
O=C(Nc1ccccc1N1CCN(c2ccccc2)CC1)c1cccc(F)c1
N#CC(C#N)=CN=c1ccn(Cc2ccc(Cl)cc2Cl)cc1
Cc1cccc(C)c1NC(=O)C(Cl)C(=O)c1ccccc1 (centres undefined)
Cc1cc(C)cc(NC(=O)C2CCCN(S(=O)(=O)c3ccc4[nH]c(=O)ccc4c3)C2)c1 (centres undefined)
Cc1cc(Br)ccc1NC(=O)c1cnc(N2CCN(c3ccccn3)CC2)c2ccccc12
Cc1ccc2c(c1)C(O)(CC(=O)c1cccnc1)C(=O)N2 (centres undefined)
COc1ccc(OCCC(=O)c2ccc(OC)cc2)cc1
CCN(CC)C(=O)CSc1nnc(CNc2ccc(F)cc2)n1Cc1ccco1
O=Cc1ccc(Oc2cccc(C(F)(F)F)c2)nc1
Cc1cc(C)cc(C(=O)NC(CC(N)=O)c2ccc(N3CCC(N4CCCCC4)CC3)c([N+](=O)[O-])c2)c1 (centres undefined)
CCCC(=O)N(CCN1CCOCC1)c1nc2ccc(OCC)cc2s1
CC1=CC(=O)C=CC1(C)C(Cl)(Cl)Cl (centres undefined)
CCc1nc2ccccc2c(C(=O)OC2CCCCC2=O)c1C (centres undefined)
COC(=O)c1cc2occc2n1Cc1nc(-c2ccccc2C)oc1C
CCC(C)[C@H]1COCCS(=O)(=O)N1Cc1ccc(C)cc1 (some centres undefined)
Cc1nc2sc(C(c3ccco3)N3CCOCC3)c(O)n2n1 (centres undefined)
COc1ccc(S(=O)(=O)N2CCOC2CNC(=O)C(=O)NCc2ccncc2)cc1C (centres undefined)
O=C(NNS(=O)(=O)c1c(F)cc(F)c(Cl)c1F)C12CC3CC(CC(C3)C1)C2
CCn1c(SCC(=O)N/N=C/c2ccccc2OCC(=O)O)nnc1-c1ccc(C(C)(C)C)cc1
C=C(Cl)COC(=O)C1C2C=CC(C2)C1C(=O)O (centres undefined)
CCOc1ccc(N(CC)S(=O)(=O)c2cccc3nsnc23)cc1
CCC(CC)C(=O)Nc1ccc(S(=O)(=O)Nc2nccs2)cc1
O=c1c2c(ncn1Cc1ccccc1)nc1n2CCC1
Cc1ccc(S(=O)(=O)CCC(=O)OCC(=O)N(C)C2CCS(=O)(=O)C2)cc1 (centres undefined)
COc1cc(C(=O)OCC(=O)NC(C)CCc2ccccc2)cc(OC)c1OC (centres undefined)
O=C(NCc1ccccc1Cl)C(=O)NCC1CCCN1S(=O)(=O)c1cccs1 (centres undefined)
COc1cccc(NC(=O)c2nn(C34CC5CC(CC(C5)C3)C4)cc2[N+](=O)[O-])c1
CC(C)n1c(O)c(N=Nc2ccccn2)c2ccccc21
CCCCC1=CC2=CC(=O)C(C)(OC(=O)CC)C(=O)C2=CN1CCCOC(C)C (centres undefined)
Cc1ccc(Nc2cc(C)nc3c(C)ccc([N+](=O)[O-])c23)cc1
CCC1(CC)NC(=O)N(CC(=O)OCC(=O)NC(=O)c2ccccc2)C1=O
CCN1CCCC1CNC(=O)Cn1cnc2ccc(S(=O)(=O)N3CCC(C)CC3)cc2c1=O (centres undefined)
CN(C)/C(CN1CCCCC1)=C1\N=C(c2ccccc2)OC1=O
COC(=O)c1sccc1NC(=O)CC1C(=O)NCCN1C(=O)Nc1ccc(F)cc1F (centres undefined)
COc1cc(NC(=O)C2=CC(c3ccco3)=NS(=O)(=O)N2C)cc(OC)c1OC
CN(C)C(=O)c1coc2nc3ccccc3nc12
O=C(Nc1nccs1)C1CCN(S(=O)(=O)c2ccc(Cl)c(C(F)(F)F)c2)CC1
Cc1cccc(-[n+]2c(-c3cccc(Br)c3)[nH]c3nc4ccccc4nc32)c1
COCCCN1C(=O)c2ccc(C(=O)Nc3ccc(OC)cc3OC)cc2C1=O
COc1ccc(/C=C(\C#N)C(=O)NCCCn2ccnc2)cc1
Cn1c(C(=O)NCCc2ccsc2)cc2c(=O)n(C)c3ccccc3c21
CN(NC(=O)c1ccccc1F)c1nc(C(F)(F)F)nc2ccccc12
Cc1cc(C)c2c(Cn3ccnc3)cc(=O)oc2c1
COc1ccc(-c2cn(-c3ccc(C)cc3)c(=O)n2CC(=O)Nc2ccc(OC)c(OC)c2)cc1
O=C1CCC(=O)N1CCOP1(=O)COc2ccccc2OC1
CCOc1ccc(C(C(=O)NC2CCCC2)N(C(=O)c2snc(C(N)=O)c2N)C2CCCC2)cc1 (centres undefined)
Cc1ccc(O)c(CNc2nc3ccccc3n2C)c1
NC(=O)c1cc(S(=O)(=O)N2CCCC2)ccc1OCc1ccc(F)cc1
COc1ccccc1CSc1ncc(-c2ccc([N+](=O)[O-])cc2)[nH]1
O=C(CP(=O)(c1ccccc1)c1ccccc1)N1CCOCC1
N#CC1=C(N)Oc2n[nH]c(CSc3ccccc3)c2C12C(=O)Nc1ccccc12 (centres undefined)
COc1ccc(OC)c2c(N)c(C#N)c(C(F)(F)C(F)(F)F)nc12
COCCNC(=O)C(c1ccc(C)cc1)N(C(=O)CCC(=O)Nc1ccccn1)c1cccc(C)c1 (centres undefined)
CC(C)c1cc(C(=O)N/N=C/C(Br)=C/c2ccccc2)n[nH]1
CCCc1cc(=S)n2c([nH]c3ccccc32)c1C#N
CCOc1ccc(Cn2c(SCCCCC#N)nc3c2c(=O)n(C)c(=O)n3C)cc1OCC
COc1cccc(-n2c(SCC(=O)NC3CCCCC3)nc3n[nH]c(C)c3c2=N)c1
Cc1ccc(C)c(S(=O)(=O)n2cnc3ccccc32)c1
COc1ccc(C(=O)OCC(=O)c2ccc(C)c(S(=O)(=O)N3CCOCC3)c2)cc1OC
Cc1cccc(N(C(=O)c2ccc(CN3CCOCC3)o2)C(C(=O)NC2CCCCC2)c2ccc(F)cc2)c1 (centres undefined)
O=C(NC1CCCCC1)c1ccc2c(=O)n(CC3CCCO3)c(=O)[nH]c2c1 (centres undefined)
CCOCCCNCc1ccc(OCc2ccc(F)cc2)c(OC)c1
COc1cccc(CN(C)CC2CCCN(CCc3ccc(Cl)cc3)C2)c1OC (centres undefined)
COc1cccc(OC)c1C(=O)Nc1ccc2c(c1)n(C)c(=O)n2C
COC(=O)/C=C\C(=O)Nc1cccc([N+](=O)[O-])c1
CC(C)Cc1nc(N2CCOCC2)c(C#N)c2c1CCC2
COc1ccc(-c2[nH]nc3c2C(c2ccncc2)C(C#N)=C(N)O3)cc1 (centres undefined)
COc1cc(CN2CCNC(=O)C2CC(=O)NCCc2ncccc2C)cc(OC)c1 (centres undefined)
CC(C)CCNC(=O)Cn1c(=O)oc2cc(S(=O)(=O)N3CC(C)CC(C)C3)ccc21 (centres undefined)
CCc1cc2c(=O)c(-c3ccc(F)cc3)c(C(F)(F)F)oc2cc1OCC(=O)O
CCc1c(C)nc(N2CCN(Cc3ccccc3)CC2)[nH]c1=O
Cc1cc(C)c(OCC(=O)N/N=C/c2ccco2)c(C)c1
CC1=NC2(CCCc3c2no[n+]3[O-])N(O)C1(C)C (centres undefined)
CCCCC(=O)N/N=C(\C)CC(=O)Nc1cc(Cl)ccc1OC
CC(NC(=O)c1ccc(Cl)cc1)C(=O)N1CCCCC1 (centres undefined)
CCc1ccccc1NC1c2ccccc2C(=O)N1c1cccnc1 (centres undefined)
COc1ccccc1N1CCN(C(=O)C(=O)N/N=C/c2ccccc2F)CC1
N#CC1=C(N)OC2=C(C(=O)CCC2)C1C1CC=CCC1 (centres undefined)
Cc1cc(C)c2nc(-c3cccnc3)cc(C(=O)Nc3ccc(S(=O)(=O)Nc4onc(C)c4C)cc3)c2c1
CSc1nc2ccc(NC(=O)c3c(F)cccc3F)cc2s1
COc1ccccc1/C=C/C(=O)NC(=S)N1CCOCC1
CCCCNC(=O)c1ccccc1NC(=O)C1=C(C)OCCS1
C=CCC(NCCCO)c1cccc(OC)c1OC (centres undefined)
O=C(OC1CCOC1=O)c1cccc(S(=O)(=O)Nc2ccc(F)cc2)c1 (centres undefined)
CCOC(=O)C1(Cc2cccc(OC)c2)CCCN(S(=O)(=O)c2cccnc2)C1 (centres undefined)
Cc1ccc(S(=O)(=O)N2[C@@H](c3ccc(Br)cc3)C(C(=O)O)=C[C@H]2CC2CCCC2)cc1
CCN(CC)C(=O)CSC(Nc1cccc(F)c1)=C(C#N)C#N
Cc1ccc(NC(=O)Nc2cccc(C(F)(F)F)c2)nc1
O=C(NCC(=O)N(c1ccccc1)C(C(=O)NCC1CCCO1)c1ccccc1)c1cccs1 (centres undefined)
O=C(CSCc1ccc(Cl)cc1)N1CCCCC1
O=C1CC(c2ccccc2)C(=O)N1c1cccc(O)c1 (centres undefined)
Cc1nn(CCOc2ccccc2)c(=O)n1-c1ccccc1F
Oc1c(Cl)cc(Cl)c(Cl)c1Cc1c(O)c(Cl)cc(Cl)c1Cl
CC(Oc1ccccc1[N+](=O)[O-])C(=O)N/N=C/c1ccoc1 (centres undefined)
